IL1B secr inh: qHTS for Inhibitors of Inflammasome Signaling: IL-1-beta AlphaLISA Primary Screen. 4.7% of 360,000 active. THP-1 LPS/ATP IL-1B secretion, AlphaLISA, 16 h; stronger effect = lower value. AID 743279, 2014. activity change, % at 57.5 µM; in the data active = activity change below about -50%; inconclusive = mostly about -30% to -49%
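Secreted IL-1B measured by AlphaLISA bead assay after 16 h compound exposure of THP-1 cells; compounds (final up to 57.5 uM) added 1 h before LPS (250 ng/mL) and ATP (1.25 mM) stimulation; lower signal means less secretion.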
S2 tox: Viability Counterscreen for Primary qHTS for Inhibitors of ATXN expression | S2 cells (HEK-293 line with an ATXN2-luciferase reporter) viability, CellTiter-Fluor protease fluorescence, 24 h | Potency, µM (series often up to 56.7 µM), usual class: cytotoxic | 0.49% of 400,000 active | AID 651635, 2014; also: nearly all actives have a fitted effect of over 40% in size
USP2a inh: qHTS Assay for Inhibitors of Ubiquitin-specific Protease USP2a Using CHOP2 as the Reporter. USP2 core, Ub-CHOP2 coupled fluorogenic reporter, 485/531. Potency, µM (highest dose often 38.3 µM), hits mostly inhibitors. 0.01% of 330,000 active
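Cell-free coupled assay: 10nM USP2 core preincubated 30min RT with compound in Tris-HCl pH 8.0/CaCl2/CHAPS buffer, then 25nM Ub-CHOP2 and 25nM reporter substrate; fluorescence (Ex 485/Em 531) read after 60min RT, normalized to NEM inhibition, concentration-response curves fitted.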
ATXN2 expr inh: Primary qHTS for Inhibitors of ATXN expression. HEK-293 ATXN2-luciferase reporter, luminescence, 24 h. Potency, µM (top dose mostly 57 µM), actives largely listed as inhibitors. 0.72% of 360,000 active; also: nearly all actives have a fitted effect of over 55% in size
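qHTS (up to 57 uM final) was run with 24 h compound exposure of reporter cells at 37 °C. Each well was multiplexed: SteadyGlo luminescence measured ATXN2-luciferase expression after a fluorogenic Gly-Phe-AFC viability readout (25 uM final).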
USP1-UAF1 inh: Inhibitors of USP1/UAF1: Primary Screen; 0.23% of 390,000 active; recombinant USP1/UAF1, Ub-Rhodamine cleavage fluorescence; AID 743255, 2014; Potency, µM (top dose mostly 57.1 µM), hits mostly inhibitors; Ubiquitin carboxyl-terminal hydrolase 1 (Homo sapiens), O94782; also: nearly all actives have a fitted effect of over 60% in size
Target sequence (O94782 whole entry, looked up): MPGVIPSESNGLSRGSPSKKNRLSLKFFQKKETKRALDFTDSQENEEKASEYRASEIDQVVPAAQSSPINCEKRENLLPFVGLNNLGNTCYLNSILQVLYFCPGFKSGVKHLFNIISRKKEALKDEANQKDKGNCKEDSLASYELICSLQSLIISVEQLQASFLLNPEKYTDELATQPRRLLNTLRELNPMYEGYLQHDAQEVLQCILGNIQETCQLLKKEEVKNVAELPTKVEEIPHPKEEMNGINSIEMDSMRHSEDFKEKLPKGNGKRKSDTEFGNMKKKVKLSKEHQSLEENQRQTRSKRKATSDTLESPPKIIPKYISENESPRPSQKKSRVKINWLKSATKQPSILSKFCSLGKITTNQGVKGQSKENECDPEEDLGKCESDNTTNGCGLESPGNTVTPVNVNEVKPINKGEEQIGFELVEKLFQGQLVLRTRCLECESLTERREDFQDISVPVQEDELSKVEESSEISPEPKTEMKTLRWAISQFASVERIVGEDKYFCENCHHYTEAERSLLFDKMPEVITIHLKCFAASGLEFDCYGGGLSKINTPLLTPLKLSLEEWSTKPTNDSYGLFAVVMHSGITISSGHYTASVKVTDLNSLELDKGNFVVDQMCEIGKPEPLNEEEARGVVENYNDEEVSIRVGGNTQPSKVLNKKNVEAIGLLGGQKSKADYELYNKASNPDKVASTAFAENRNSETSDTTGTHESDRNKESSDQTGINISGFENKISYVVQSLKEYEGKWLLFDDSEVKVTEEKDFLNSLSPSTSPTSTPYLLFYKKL
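High-throughput fluorogenic screen: 1nM USP1/UAF1 complex, Ub-Rho substrate 150nM final, 50mM HEPES pH 7.8 with 0.5mM EDTA, 0.1 mg/ml BSA, 1mM TCEP and 0.01% Tween-20.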
Numbers stand for hits; . = inactive; ? = inconclusive; / = no result shown. Shown are actives, neighbours in structure and some others; about 4.8% of the full set was active somewhere. Unless noted, calls follow the shape of the dose curve; as a rule, active = well fitted curve in the direction sought with a large enough effect; inconclusive = small, poorly fitted or top-dose-only effect, or another doubt; inactive = no such curve, though single readings can be large; an effect the other way counts as inactive or inconclusive.

SMILES	IL1B secr inh	S2 tox	USP2a inh	ATXN2 expr inh	USP1-UAF1 inh
CNC(=O)c1cc2cc(Br)ccc2s1	.	.	.	.	.
Cc1ccc(C(=O)C(c2ccccc2)N2Cc3ccccc3C2=N)cc1 (stereo not drawn)	-80.6	14.1µM	.	.	.
CC(=O)N1CCC[C@H]1C(=O)NCC1Cc2cc(C)cc(-c3ccc(Cl)cc3)c2O1 (stereo partly drawn)	/	.	/	/	/
CCCCCC1Nc2cc(C(F)(F)F)c(S(N)(=O)=O)cc2S(=O)(=O)N1 (stereo not drawn)	/	.	/	.	/
CCOc1ccc(C(=O)/C=C/c2ccc(OC)c(OC)c2)cc1	-105.9	.	.	.	.
Cc1ccc(C(=O)/C=C/c2ccc(Br)cc2)o1	-57	.	.	.	.
CC(C)C(=O)NC(c1ccc([N+](=O)[O-])cc1)c1c(O)ccc2ccccc12 (stereo not drawn)	-88	?	.	?	.
NC(=O)c1ccsc1NC(=O)c1ccc2c(c1)CCCC2	-55.3	?	.	.	.
COc1ccc(OC)c(CNS(=O)(=O)c2c(C(=O)N3CCC(C)CC3)c(C)n(C)c2C)c1	/	/	/	/	.
CC(C)(C)c1ccc(OCCCCCCN2CCNCC2)cc1	-80.4	?	/	?	.
Cc1ccc(CN2CC(C(=O)Nc3ncc(C)s3)CC2=O)cc1 (stereo not drawn)	.	.	.	15.8µM	.
C=C1CC(COc2ccc3c(C)c(Cl)c(=O)oc3c2)(c2ccccc2)OC1=O (stereo not drawn)	-100	/	/	?	.
COc1ccc(NC(=O)c2oc3ccccc3c2NC(=O)C23CC4CC(CC(C4)C2)C3)cc1	/	.	/	.	?
O=C(CCl)N=c1sccn1Cc1ccccc1Cl	-100.1	/	.	?	.
CCc1ccc(/C=C/C(=O)c2cc(Br)ccc(=O)c2O)cc1	.	?	.	31.6µM	?
CC1C(=O)C(C)C(c2cc(Cl)ccc2O)NC1c1cc(Cl)ccc1O (stereo not drawn)	-75	/	.	25µM	.
COc1ccc(C(=O)N2CCN(c3cccc(C)c3C)CC2)cc1S(=O)(=O)NC1CC1	.	.	.	.	.
COC(=O)C[C@@H]1C[C@H]2c3cc(NC(=O)Nc4ccccc4F)ccc3O[C@H]2[C@H](CO)O1	.	.	/	.	.
CC(C)CC(=O)/C(=C/c1ccc(N(C)C)cc1)n1cncn1	.	.	.	.	.
N#CC1=C(SCC(N)=O)NC2=C(C(=O)c3ccccc32)C1c1ccc(Cl)cc1 (stereo not drawn)	-52	?	.	?	.
COc1ccc(-c2ccc(SCC(=O)Nc3cccc(C(C)=O)c3)nn2)cc1OC	-86	.	.	.	.
NC(=O)c1nsc(C(=O)N(c2cccc(F)c2)C(C(=O)NCc2ccccc2)c2ccc(O)cc2)c1N (stereo not drawn)	-51	/	.	.	.
CCC(=O)N1CCCC(C)(C(=O)NS(=O)(=O)c2cccs2)C1 (stereo not drawn)	.	.	/	.	/
Oc1ccc(C[C@H]2CN([C@@H](Cc3ccccc3)CN3CCC[C@@H]3CN3C(=S)NC[C@@H]3Cc3ccccc3)C(=S)N2CC2CCCCC2)cc1	?	?	/	.	/
CCN1CCc2c(sc(NC(=O)CSc3ccccc3)c2-c2nc3ccccc3s2)C1	/	/	/	/	.
SMILES	IL1B secr inh	S2 tox	USP2a inh	ATXN2 expr inh	USP1-UAF1 inh
O=C(Nc1ccccc1N1CCN(C(=O)c2ccc(Cl)cc2)CC1)c1cccc(F)c1	-55	.	.	.	.
COc1ccc(/C=N/NC(=O)c2nc(-c3ccccc3)cc(-c3ccccc3)n2)cc1OC	-50.2	.	.	.	.
Cc1cc(NC(=O)c2sccc2C)n(-c2nc3ccccc3[nH]2)n1	-82	?	.	?	.
CNC(=O)c1c(NC(=O)c2ccc(S(=O)(=O)N3CCCCC3)cc2)sc2c1CCN(C(C)C)C2	.	.	.	.	.
COc1ccc(-c2cc(-c3cc(C)ccc3O)[nH]n2)cc1	?	?	.	.	.
CCn1c2ccc(F)cc2c2nnc(SCCN3CCCCC3)nc21	?	.	.	.	.
CN(C)CCNc1ccc2ncn3c4ccc(O)cc4c(=O)c1c23	-103.9	.	/	3.98µM	?
COCCNC(=S)N/N=C(\C)c1ccc(Cl)s1	-96	?	.	.	.
CN(C)CCOCCP(=O)(c1ccccc1)c1ccccc1	.	.	10µM	.	.
COCc1nnc(SCC(=O)NCc2ccccc2)n1-c1ccccc1	.	.	.	.	.
O=C(c1sc2cc(F)ccc2c1Cl)N1CCN(c2cccc(Cl)c2)CC1	.	.	.	.	.
CC(=O)N1CCN(c2ccccc2NC(=O)COc2cc(C)ccc2C(C)C)CC1	?	.	.	.	.
CCOC(CN=c1nc(N(C)C)ss1)OCC	-101	/	/	?	.
COc1cc(NC(=O)c2cc3nc(-c4ccccc4)cc(-c4ccccc4)n3n2)c(OC)cc1Cl	/	/	/	/	.
O=C(NCCc1ccccc1)c1nnc(Cc2cccc(F)c2)o1	/	.	/	.	.
Cc1cc(Sc2nnc(N)s2)c2ccccc2n1	-112.6	25.1µM	.	?	.
Nc1cccc(S(=O)(=O)N2CCCN(S(=O)(=O)c3ccc4c(c3)OCCO4)CC2)c1	/	/	/	.	/
O=C(Nc1ccccc1N1CCCCC1)C1CCN(C(=O)c2ccc(Cl)cc2)CC1	-72	.	.	.	.
COc1cccc(C2C3CN(C)CC=C3C(C#N)=C(N)C2(C#N)C#N)c1OC (stereo not drawn)	.	.	.	.	?
CC(=O)N1CCOc2cc(S(=O)(=O)Nc3c(C)cccc3C(C)C)c(Cl)cc21	/	/	.	/	.
COc1ccccc1N(C(=O)c1snc(C(N)=O)c1N)C(C(=O)NCc1ccccc1)c1ccc(O)cc1 (stereo not drawn)	-72	.	.	.	.
Cc1nc2c(C)cccc2c2c1CCN2c1ccccc1F	-76	.	.	?	.
CC(C)(CN1CCOCC1)NS(=O)(=O)c1ccccc1	.	.	.	.	.
O=C1/C(=C/c2cccc([N+](=O)[O-])c2)CSc2ccc(Cl)cc21	.	.	.	.	.
CCCCCCCCCC[N+](C)(C)CC/C=C1/c2ccccc2Sc2ccc(Cl)cc21	.	7.94µM	?	/	.
O=C(Nc1cccc(/C=C/c2nc3ccccc3c(=O)[nH]2)c1)c1ccccc1Cl	-52	?	.	.	.
CCN(CC)CCCNC(=O)C1c2ccccc2Oc2ccccc21	.	.	.	.	.
Cc1ccc(-c2csc(N3CCN(c4ccc5nc(-c6ccncc6)n(CCN6CCCCC6)c5c4)CC3)n2)cc1	.	.	.	.	?
CCCCCNC(=O)C(C1CC1)n1c(=O)c(-c2ccccc2)nc2ccccc21 (stereo not drawn)	.	/	/	/	/

Compound activity: PubChem BioAssay, National Center for Advancing Translational Sciences (NCATS)
